# Only some compounds are listed: those with a hit (about 4.7% of all), similar ones and a draw of the others.
# TRHR ag = agonists of human TRH receptor. 360,000 compounds, 0.18% hits. AID 493084. P34981. TRHR cells, calcium flux fluo-8, FDSS agonist mode. activation, % at 2 µM; note: 0% is about no effect
#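 Read-out: compound-evoked intracellular calcium rise in TRHR cells, fluo-8 dye, kinetic FDSS fluorescence at 1 s/cycle following a 10-cycle baseline. Cells cultured overnight before dye loading (30 min–1.5 h, RT).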
# D1 potentiator = potentiators of human D1 dopamine receptor | HEK293 TREx D1 cells, calcium flux, dopamine EC20 potentiation | 360,000 compounds, 0.036% hits | P21728 | AID 504651 | potentiation, % at 10 µM; in the data active = potentiation above about 30%; note: 0% is about no effect
# Target sequence (P21728 whole entry, looked up): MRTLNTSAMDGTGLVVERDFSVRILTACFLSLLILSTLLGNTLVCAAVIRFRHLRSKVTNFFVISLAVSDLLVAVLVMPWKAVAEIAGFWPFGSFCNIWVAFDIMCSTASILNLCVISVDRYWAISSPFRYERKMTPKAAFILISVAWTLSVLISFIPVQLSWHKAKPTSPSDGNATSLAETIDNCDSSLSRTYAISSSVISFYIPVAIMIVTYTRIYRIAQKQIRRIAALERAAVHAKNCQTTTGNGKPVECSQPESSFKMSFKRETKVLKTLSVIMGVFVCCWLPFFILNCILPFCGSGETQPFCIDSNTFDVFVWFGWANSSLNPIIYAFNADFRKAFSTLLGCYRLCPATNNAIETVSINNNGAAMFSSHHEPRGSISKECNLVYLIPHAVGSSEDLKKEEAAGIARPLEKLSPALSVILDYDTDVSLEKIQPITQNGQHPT
# D1 agonist = human D1 receptor agonism | 360,000 compounds, 1% hits | P21728 | AID 504660 | HEK293 T-REx D1 cells, calcium flux, agonist mode | activation, % at 2 µM; note: 0% is about no effect
#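 Tetracycline-induced HEK293 TREx D1 cells, force-coupled to calcium signalling, were dye-loaded with a no-wash calcium kit. Compound was pin-added after a 10 s baseline. Fluorescence was read kinetically at 1 cycle/s for 180 s, with calcium rises flagged as agonism.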
# D1 antag = human D1 dopamine receptor antagonism; P21728; AID 504652; 360,000 compounds, 3.2% hits; activity change, negative = inhibition, % at 10 µM; HEK293 TREx D1 cells, calcium flux, dopamine EC80; hits give low values; in the data active = activity change below about -30%; note: % is set by controls: 0 for no effect and ±100 for the full control effect
#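 Compound effects on dopamine-evoked calcium signalling were measured in tetracycline-induced HEK293 Trex D1 cells. Dopamine at EC80 followed a 180 s compound pre-read, and fluorescence was tracked kinetically for 180 s more.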
# TRHR PAM = TRH receptor (human) allosteric enhancement. P34981. TRHR cells, fluo-8 calcium fluorescence, EC20 TRH enhancement. enhancement, % at 2 µM. 360,000 compounds, 0.66% hits. AID 493056; in the data active = enhancement above about 30%; note: 0% is about no effect
#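 Enhancer read-out: after compound pinning and an initial kinetic agonist-mode read, an EC20 of TRH (10 nM final) was injected and fluo-8 calcium signal (Ex 480/Em 530) followed at 1 s/cycle for 100 cycles in TRHR-expressing cells.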
# * = called active by the depositor. Cut-off read from the data, not from the text of the source, unless noted: active = activation above about 30%; inactive = the rest.
SMILES,TRHR ag,D1 potentiator,D1 agonist,D1 antag,TRHR PAM
CCN(c1ccccc1)C(CNS(=O)(=O)c1ccccc1)c1ccccc1 (stereo unspecified),0,-2,4,-3,3
COC(=O)C(Cc1c[nH]c2ccccc12)NC(=O)COc1ccc(Cl)cc1Cl (stereo unspecified),-1,0,4,-32*,-2
CC(C)Oc1ccc(CNC(=O)Cn2c(=O)c3cccn3c3cccnc32)cc1,0,-16,1,-81*,-20
CC(C)c1ccc(NC(=O)CSc2nc(=O)n(CCCN3CCOCC3)c3c2CCCC3)cc1,0,-7,0,11,-3
COCCNC(=O)CN(C(=O)CCC(=O)Nc1ccccn1)c1ccc(F)cc1,0,-5,3,0,33*
COC(=O)Cn1c(=O)c2cccn2c2ccc(F)cc21,1,-1,-2,22,-1
COC(=O)c1ccc(NC(=O)CN2C(=O)C3C4C=CC(C4)C3C2=O)cc1 (stereo unspecified),0,7,2,-9,4
CC(C)CCn1cnc2c1c(=O)[nH]c(=O)n2Cc1ccccc1,0,0,2,10,2
Cc1ccc(NC(=O)Cn2cc(C(=O)c3ccco3)c3ccccc32)cc1C,0,3,3,-1,-3
CN(C)CCCN(C(=O)CCOc1ccccc1)c1nc2c(F)cccc2s1,2,2,9,5,-4
CCOCCCn1cc(C(=O)c2cc(Br)ccc2O)cc(C#N)c1=O,0,-10,21,-36*,5
COC(=O)C1CCN(C(=O)COC(=O)c2ccc(=O)n(Cc3ccccc3)n2)CC1,0,4,3,4,1
Cc1ccc2nc(N/C(=N/S(=O)(=O)c3ccc(F)cc3)c3ccccc3)sc2c1,-1,-13,9,-44*,-2
CN1CCN(c2ccc(NC(=O)COc3ccc4ccccc4c3)cc2)CC1,1,-3,16,-39*,3
CCOc1ccc(NC(=O)CSC2=Nc3ccccc3C3=NC(CC(=O)NCc4ccc5c(c4)OCO5)C(=O)N23)cc1 (stereo unspecified),0,-4,1,-30*,-3
CC(NC(=O)c1cc(-c2cccnc2)nc2ccc(Br)cc12)C1CCCO1 (stereo unspecified),0,2,0,-34*,8
COc1ccc2oc(C(=O)OCC(=O)Nc3ccc(NC(C)=O)cc3)c(C)c2c1,1,4,2,11,38*
O=C(Nc1ncc(Cc2cccc(C(F)(F)F)c2)s1)C1CCCO1 (stereo unspecified),1,-5,6,-40*,6
Cc1cc(N2CCN(C)CC2)nc2ccc(NC(=O)c3cccnc3Cl)cc12,0,30*,2,2,-4
O=C(COc1cccnc1[N+](=O)[O-])c1ccc(Cl)s1,-1,0,1,-8,-7
Fc1cccc(CNc2ncnc3ccc(-c4ccoc4)cc23)c1,2,-2,0,-15,6
O=C1C(Cl)=C(Nc2ccc3cn[nH]c3c2)C(=O)c2ccccc21,1,-9,10,-74*,-33
COC(=O)c1ccc(NC(=S)NCCc2cccc(C)c2)cc1,1,-10,21,-29,-14
COc1ccc(NC(=O)CSc2nc(-c3ccco3)cc(C(F)(F)F)n2)cc1,0,-4,7,8,17
COc1ccc(-n2nc(C(=O)N(C)c3cc(C)ccc3C)c3c4ccccc4n(C)c3c2=O)cc1Cl,0,2,0,-8,-5
SMILES,TRHR ag,D1 potentiator,D1 agonist,D1 antag,TRHR PAM
Cn1nc(-c2ccccc2F)c2cc(C(=O)NCCc3ccc(Cl)cc3)sc21,1,-1,11,-6,21
COc1ccc2c(c1)C(=O)c1ccccc1CO2,-1,0,2,-7,6
Cc1cccc(OCC(=O)Nc2ccc(-c3nc4ccccc4o3)cc2)c1C,3,-1,4,8,31*
Cc1nnnn1/C(=C\c1ccccc1)C(=O)OCC(=O)NC(C)(C)C,0,-4,2,20,33*
CCSC1=C(C#N)C(c2ccc(OC)c(OC)c2)CC(=O)N1 (stereo unspecified),0,-3,6,0,-2
COc1cc(OC)c(NC(=O)c2noc3c2CSc2ccccc2-3)cc1Cl,2,-1,4,-1,-3
CCCN(C(=O)COC(=O)CCOc1ccccc1)c1c(N)n(Cc2ccccc2)c(=O)[nH]c1=O,0,-5,2,6,-1
COc1ccc(Cl)cc1NC(=O)Cn1c(=O)n(Cc2cccs2)c(=O)c2cccnc21,1,-4,3,-21,-4
CCOC(=O)c1c(NC(=O)/C=C/c2ccc(OCC)cc2)sc(C)c1C,1,-3,3,-80*,0
O=C(CN(Cc1ccco1)C(=O)CNS(=O)(=O)c1ccc(Cl)cc1)NCc1ccco1,0,-1,0,-52*,3
CC1CCCN(C(=O)COC(=O)Cc2c[nH]c3ccccc23)C1 (stereo unspecified),0,-4,4,-16,-3
Cc1ccc(S(=O)(=O)NCC(=O)N(CC(=O)NCc2ccco2)Cc2ccco2)cc1,0,-5,1,-6,-3
Cc1cc(C)n2ncc(C(=O)NCCc3ccccc3)c2n1,0,4,0,-33*,-3
Cc1ccc(Cl)cc1N1CCN(CCCNC(=O)Cn2ncc3c([nH]c4ccccc43)c2=O)CC1,0,-2,1,-13,54*
Cc1cccc(C2NC(=O)c3c(sc4c3CCN(C)C4)N2)c1O (stereo unspecified),-1,0,11,21,47*
CC(C)NCC(O)c1ccc(O)c(O)c1 (stereo unspecified),0,1,1,10,36*
COc1ccc(-c2noc(CCCC(=O)NC3CCCCC3)n2)cc1,0,-14,6,-37*,-1
O=C(Cc1cccs1)Nc1cccc(-c2nc3cc4ccccc4cc3[nH]2)c1,1,-5,0,-38*,-2
COc1ccc(N2C(=O)CC(Sc3nnc(-c4ccccc4)o3)C2=O)cc1 (stereo unspecified),0,-5,1,-9,1
CCOC(CNC(=O)c1ccc(N2CCc3ccccc32)c([N+](=O)[O-])c1)OCC,0,-9,12,-37*,-8
COc1ccc(NC(=O)NCCN2CCCCC2)cc1,0,-3,5,-11,-1
Cc1ccccc1C(=O)Nc1ccc(-c2nc3ccc(C(=O)c4ccccc4)cc3[nH]2)cc1,1,-5,4,-42*,-6
Cc1ccc(C(=O)NC(=S)NNC(=O)c2ccc([N+](=O)[O-])cc2)cc1,2,-6,20,6,8
CCCN1C=CC(=C/C=C(\C#N)C(=O)OCC)C=C1,58*,0,33*,-7,6
O=C(NCc1ccc2c(c1)OCO2)C(=O)NCC1OCCN1S(=O)(=O)c1ccc(Br)cc1 (stereo unspecified),0,-5,8,-7,0
N#CCCCSc1nnnn1-c1cccc(Cl)c1,0,3,0,-37*,6
c1ccc(CCCCN2C(Nc3ccccc3)=NC[C@@H]2Cc2ccccc2)cc1,0,-10,45*,9,1

# Bioassay records: PubChem, National Center for Advancing Translational Sciences (NCATS)
